Assay outcomes deposited in PubChem by National Center for Advancing Translational Sciences (NCATS).
Giardia FBPA inh: Giardia lamblia aldolase inhibition; Potency, µM (titrated, usually from 59.6 µM), for the others: at the top dose activity, negative = inhibition, hits mostly inhibitors; hit rate 0.71% among 290,000; purified Giardia FBPA; note: potency is the fitted concentration of half-maximal effect; % is set by controls: 0 for no effect and ±100 for the full control effect; nearly all actives have a fitted effect of over 55% in size
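40 nM FBPA preincubated 10 min at RT with compound (up to 57.5 uM final), then substrate plus GAPDH/TPI/NAD/arsenate coupling and diaphorase/resazurin added. Fluorescence read after 20 min at RT, 525/598 nm.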
LmPK inhibitor: LmPK (Leishmania mexicana) enzyme inhibition; Q27686; purified LmPK, Kinase-Glo ATP luminescence, 1 h; Potency, µM (highest dose often 57.5 µM), without a hit: at the highest dose activity change, negative = inhibition, most hits filed as inhibitors; hit rate 0.37% among 290,000; AID 1721; note: potency is the fitted concentration of half-maximal effect; % is set by controls: 0 for no effect and ±100 for the full control effect
Target sequence (Q27686 whole entry, looked up): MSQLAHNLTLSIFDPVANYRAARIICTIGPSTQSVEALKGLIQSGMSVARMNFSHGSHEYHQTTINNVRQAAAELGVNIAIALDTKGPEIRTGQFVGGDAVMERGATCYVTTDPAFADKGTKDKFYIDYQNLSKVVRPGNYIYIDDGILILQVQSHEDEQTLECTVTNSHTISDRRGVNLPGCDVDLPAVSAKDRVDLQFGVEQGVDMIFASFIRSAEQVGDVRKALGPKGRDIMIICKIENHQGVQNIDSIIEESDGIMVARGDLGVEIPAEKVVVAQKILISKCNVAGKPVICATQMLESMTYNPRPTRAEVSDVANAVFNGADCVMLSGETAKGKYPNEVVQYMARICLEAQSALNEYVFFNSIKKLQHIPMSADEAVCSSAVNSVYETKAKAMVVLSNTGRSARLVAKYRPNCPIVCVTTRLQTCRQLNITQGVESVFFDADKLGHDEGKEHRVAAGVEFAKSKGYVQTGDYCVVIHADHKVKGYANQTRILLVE
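In 50 mM imidazole pH 7.2 with 7 mM MgCl2, LmPK (0.1 nM) turned over PEP (0.5 mM) and ADP (0.1 mM) for 1 h at room temperature. Luciferase read-out of ATP.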
Cycloheximide cs: affects cycloheximide protein synthesis inhibition readout, counter-screen; hit rate 12% among 300,000; max response, %; cell reporter, cycloheximide protein synthesis inhibition counterscreen; in the data active = max response mostly above about 13%, no sharp cut-off; inactive = mostly below about 14%; note: read at 38.3 µM for the half of the compounds with a filed dose; 0% is about no effect
TbPYK inhibitor: inhibitors of Trypanosoma brucei pyruvate kinase; Q57TT1; TbPYK enzyme, Kinase-Glo Plus ATP luminescence, 45 min; Potency, µM (series often up to 76.8 µM), inactives show top-dose activity, negative = inhibition, most hits filed as inhibitors; hit rate 0.12% among 410,000; note: potency is the fitted concentration of half-maximal effect; % is set by controls: 0 for no effect and ±100 for the full control effect; nearly all actives have a fitted effect of over 50% in size
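ADP (130 uM final) triggers the TbPYK reaction after compound addition; incubation is 45 min at room temperature. Kinase-Glo Plus is then added and luminescence imaged. Normalized data are fitted to concentration-effect curves.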
RE007 growth inh: less growth of the S. pombe RE007 Vpr strain; hit rate 0.21% among 360,000; Potency, µM (doses to about 92.2 µM), inactives show at the highest dose activity change, negative = less growth, usual class: inhibitors; S. pombe RE007 Vpr strain, BacTiter-Glo ATP luminescence, 24 h; AID 651644; active = well fitted falling curve with a large enough effect; inconclusive = small, poorly fitted or top-dose-only effect; inactive = no such curve, though single readings can be large or run the other way; note: potency is the fitted concentration of half-maximal effect; % is set by controls: 0 for no effect and ±100 for the full control effect; nearly all actives have a fitted effect of over 50% in size
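Fission yeast strain RE007, carrying one chromosomally integrated HIV-1 vpr copy, was seeded at OD 0.01 in PMG+AL medium with 23 nL pinned compound. After 24 h at 30 °C and 99% humidity, viability was read by BacTiter-Glo luminescence.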
Shiga inhibitor: blocks Shiga toxin action in Vero cells | Vero cells, Shiga toxin protein synthesis inhibition reporter | inhibition, % at 38.7 µM | hit rate 9.2% among 290,000; in the data active = inhibition mostly above about 28%, no sharp cut-off; inactive = mostly below about 43%; note: 0% is about no effect
* marks the source's active call; other numbers are inactive results; [ ] = dose if it differs, or a comment. Only a selection was taken, and hits are over-represented in it overall. Unless noted, calls come from the whole dose curve; as a rule, active = well fitted curve in the direction sought with a large enough effect; inconclusive = small, poorly fitted or top-dose-only effect, or another doubt; inactive = no such curve, though single readings can be large; an effect the other way counts as inactive or inconclusive.

COc1ccccc1NC(=O)CSc1nnnn1C1CCCC1 was read as Giardia FBPA inh 2.6%, LmPK inhibitor 5.1%, Cycloheximide cs -2.4, TbPYK inhibitor 4.5%, RE007 growth inh -11.6% and Shiga inhibitor -5.5.
O=C(CCN1CCCC1)Nc1ccc(Br)cc1 was read as Giardia FBPA inh -13.6%, LmPK inhibitor -0.3%, Cycloheximide cs -0.7, TbPYK inhibitor -6.2%, RE007 growth inh -13.6% and Shiga inhibitor 7.7.
COc1ccc(C(=O)N/N=C/c2cccnc2)cc1 was read as Giardia FBPA inh 1.0%, LmPK inhibitor -1.3%, Cycloheximide cs 29.3*, TbPYK inhibitor -8.1%, RE007 growth inh -3.8% and Shiga inhibitor 54.5*.
CC(C)(C)c1ccc(NC(=O)COc2ccc(-n3ccnc3)cc2)cc1 was read as Giardia FBPA inh -2.9%, LmPK inhibitor -1.1%, Cycloheximide cs 36.4*, TbPYK inhibitor -13.0%, RE007 growth inh -6.5% and Shiga inhibitor 48.9*.
`CN(C)CCCNc1ccc(-c2n[nH]c(=O)c3ccccc23)cc1[N+](=O)[O-]` gave Giardia FBPA inh 1.3%, LmPK inhibitor 1.5%, Cycloheximide cs 2.2, TbPYK inhibitor -1.1% and RE007 growth inh -19.2%.
`Cc1ccc(C(=O)COC(=O)c2ccco2)cc1C` gave LmPK inhibitor -9.5%, Cycloheximide cs 49.3*, TbPYK inhibitor -6.1%, RE007 growth inh -13.8% and Shiga inhibitor 88.4*.
For COc1ccc2nc(NC(=O)CCn3cccc3)sc2c1 the results were Giardia FBPA inh 5.7%, LmPK inhibitor 7.1%, Cycloheximide cs 15.7*, TbPYK inhibitor 4.0%, RE007 growth inh -3.0% and Shiga inhibitor 13.1.
For N#Cc1ccc(/C=N/NC(=O)c2ccccc2F)cc1 the results were Giardia FBPA inh 0.3%, LmPK inhibitor -4.8%, Cycloheximide cs 12.0, TbPYK inhibitor 7.2%, RE007 growth inh 12.7% and Shiga inhibitor 12.7.
Screening COC(=O)c1ccc(CO/N=C/c2ccccc2OC)cc1 returned Giardia FBPA inh -11.1%, LmPK inhibitor 2.0%, Cycloheximide cs 6.1, TbPYK inhibitor 2.7%, RE007 growth inh 1.7% and Shiga inhibitor 13.0.
`CC(=O)NC1C(=O)N=C(SCC(=O)NC2CCCCC2)NC1=O` (stereo unspecified) gave Giardia FBPA inh -12.2%, LmPK inhibitor -1.9%, Cycloheximide cs 21.8*, TbPYK inhibitor 4.0%, RE007 growth inh 7.2% and Shiga inhibitor 57.3*.
Screening CCOC(=O)Cn1nc(NC(=O)c2ccc(C(=O)OC)cc2)cc1C returned Giardia FBPA inh -3.3%, LmPK inhibitor -0.8%, Cycloheximide cs 18.6*, TbPYK inhibitor -1.7%, RE007 growth inh -21.0% and Shiga inhibitor 3.4.
Screening CCc1ccc(Nc2cc(=O)n(C3CCCCC3)c(=O)[nH]2)cc1 returned Giardia FBPA inh -4.9%, LmPK inhibitor 2.8%, Cycloheximide cs 30.2*, TbPYK inhibitor 0.6%, RE007 growth inh 1.7% and Shiga inhibitor 86.5*.
Screening Cc1cc(C)c2c(=O)[nH][nH]c2n1 returned TbPYK inhibitor -20.7% and RE007 growth inh 1.0%.
`Cc1ccc(C2CC2c2n[nH]c(=S)n2-c2ccc(C)cc2)cc1` (stereo unspecified) gave Giardia FBPA inh 4.4%, LmPK inhibitor 11.2µM*, Cycloheximide cs 8.7, TbPYK inhibitor inconclusive, RE007 growth inh -9.0% and Shiga inhibitor -6.1.
`Cc1ccc(C(=O)c2cn(CC(=O)NCc3ccccc3Cl)c3nc(C)ccc3c2=O)cc1` gave TbPYK inhibitor -8.3%.
`CCOc1cc(C2NN=C(c3ccccc3)S2)ccc1OCc1ccccc1Cl` (stereo unspecified) gave Giardia FBPA inh 5.0%, LmPK inhibitor -18.3%, Cycloheximide cs 45.3*, TbPYK inhibitor -14.0%, RE007 growth inh -12.4% and Shiga inhibitor 66.1*.
`NC(=O)c1ccccc1NS(=O)(=O)Cc1ccccc1` gave Giardia FBPA inh -4.7%, LmPK inhibitor 9.1%, Cycloheximide cs -0.8, TbPYK inhibitor -5.0%, RE007 growth inh 11.8% and Shiga inhibitor -0.4.
O=C(Nc1nnc(-c2ccco2)s1)C1CC1 was read as Giardia FBPA inh 4.6%, LmPK inhibitor -4.2%, Cycloheximide cs 22.8*, TbPYK inhibitor -11.1%, RE007 growth inh 0.5% and Shiga inhibitor 31.0*.
`CCCOc1ccc(/C=N/Nc2cccc([N+](=O)[O-])c2)c(O)c1` gave Giardia FBPA inh 2.4%, LmPK inhibitor -4.3%, Cycloheximide cs 82.4*, TbPYK inhibitor 8.3%, RE007 growth inh 35.6% and Shiga inhibitor 80.5*.
CC(=NCCO)c1c(O)n(C2CCCCC2)c(=O)[nH]c1=O was read as Giardia FBPA inh 5.8%, LmPK inhibitor -2.8%, Cycloheximide cs 22.1, TbPYK inhibitor 28.5%, RE007 growth inh -2.4% and Shiga inhibitor 36.0.
For CCNC(=S)N/N=C/c1ccccc1[N+](=O)[O-] the results were Giardia FBPA inh -18.1%, LmPK inhibitor -0.9%, Cycloheximide cs -1.0, TbPYK inhibitor 2.7%, RE007 growth inh -19.4% and Shiga inhibitor 8.9.
C/C(=N\NC(=S)Nc1c(C)cccc1C)c1cc2ccccc2o1 was read as Giardia FBPA inh 8.8%, LmPK inhibitor 0.6%, Cycloheximide cs -1.9, TbPYK inhibitor -3.8%, RE007 growth inh 7.7% and Shiga inhibitor -9.0.
Screening c1ccc(COc2ccc(OCCCN3CCCCC3)cc2)cc1 returned Giardia FBPA inh -27.4%, LmPK inhibitor -11.7%, Cycloheximide cs 31.9*, TbPYK inhibitor 0.7%, RE007 growth inh 15.9% and Shiga inhibitor 53.1*.
Screening CCCCSCCCNC(=O)c1c[nH]c2ccc(S(=O)(=O)Nc3cccc(OC)c3)cc2c1=O returned TbPYK inhibitor 0.6%.
Cc1c(-c2cc(Br)ccc2O)nc2cc3c(cc2c1C)OCO3 was read as Giardia FBPA inh -8.2%, LmPK inhibitor -1.1%, Cycloheximide cs 37.9*, TbPYK inhibitor -2.0%, RE007 growth inh 6.9% and Shiga inhibitor 47.4*.
For CN1CCc2c(sc(NC(=O)c3ccc(S(=O)(=O)N4CCCC4)cc3)c2C(N)=O)C1 the results were LmPK inhibitor -10.6%, Cycloheximide cs -1.6, TbPYK inhibitor -3.3%, RE007 growth inh -1.1% and Shiga inhibitor -28.2.
Cc1ccc(Nc2ccc([N+](=O)[O-])cn2)cc1Cl was read as Giardia FBPA inh 0.8%, LmPK inhibitor 0.5%, Cycloheximide cs 26.8*, TbPYK inhibitor -4.0%, RE007 growth inh -10.2% and Shiga inhibitor 45.7*.
O=C(Nc1nnc(-c2ccco2)s1)C1CCN(S(=O)(=O)c2ccc(Cl)cc2)CC1 was read as Giardia FBPA inh 4.9%, LmPK inhibitor 4.1%, Cycloheximide cs -3.1, TbPYK inhibitor -5.2%, RE007 growth inh -3.6% and Shiga inhibitor -10.9.
For CCOC(=O)N1CCN(C(=O)COC(=O)c2oc3ccc(OC)cc3c2C)CC1 the results were Giardia FBPA inh -4.8%, LmPK inhibitor -2.2%, Cycloheximide cs 16.2*, TbPYK inhibitor 7.3%, RE007 growth inh -2.1% and Shiga inhibitor 32.1*.
